This is an account of results in PubChem BioAssay AID651593 (National Center for Advancing Translational Sciences (NCATS), 2012).

The whole screen tested about 1,100 compounds, of which about 860 (78%) were called active. Roughly 19% stayed inconclusive and do not appear here. So high a share suggests a set chosen from earlier hits. Some of the results follow. Values without a mark were called inactive. The call rests on the fitted dose curve; in most records, active means well fitted activation curve with a large enough effect; inconclusive means small, poorly fitted or top-dose-only effect; inactive means flat fitted curve, though single readings scatter.
Potency means the concentration at half of the fitted maximal effect.

A short description of the assay: qHTS of Nrf2 Activators: Hit Validation in Primary Assay. Further: nearly all actives have a fitted effect of over 70% in size. On activation: 0% is about no effect. The conditions noted are these: Nrf2/ARE reporter cell assay; Potency: activation; series mostly up to 46.1 µM; activation: at the top concentration. In a few lines:
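AREc32 cells stably carrying an ARE-driven firefly luciferase, plated overnight, then exposed 24 h at 37 °C to compounds at several concentrations. ARE activation read as luminescence with Steady-Glo after 30 min at room temperature.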
(In general: Quantitative high-throughput screening tests each substance at several concentrations.)
Take `O=C(/C=C/c1cccs1)c1ccco1`: the Potency is 20.6 µM (active).
The same measure, in the same setting: under `Cc1ccc(-c2nc3sc(C#N)c(N)n3c(=O)c2C#N)cc1` stands 8.2 µM (active); under `c1ccc(Cn2ncc3c(NCc4ccco4)ncnc32)cc1`, 2.06 µM (active); under `COc1ccc(OC)c(C=C2CCc3ccccc3C2=O)c1`, 2.91 µM (active).
Turning to `N#Cc1c(NC(=O)c2ccc([N+](=O)[O-])o2)sc2c1CCC2`, the Potency was 3.66 µM (active).
Consider `COc1cc2c(c(Br)c1N)-c1cc(Br)c(N)cc1C2=O`, for which the Potency is 4.11 µM (active).
Take `COc1ccc(-c2cc3ccccc3c(=O)o2)cc1`: the Potency was 4.61 µM (active).
Take `Cc1cc(N2CCOCC2)n2nc(-c3cccc(F)c3)cc2n1`: the Potency was 1.46 µM (active).
As for `Cc1cc(=O)n2nc(-c3ccccc3)sc2c1C#N`, the Potency was 4.11 µM (active).
With `CCc1c(C)sc(NC(=O)c2ccco2)c1C#N`, the Potency was 7.31 µM (active).
As to `Cc1ccc(Cl)c2sc(NC(=O)C3CC3)nc12`, the Potency was 5.8 µM (active).
Still for that read-out and setting: under `Clc1nc2sccn2c1/C=N/n1cnc2ccccc21` stands 2.59 µM (active); under `CCCN(C(=O)c1ccco1)c1nnc(-c2ccccc2C)s1`, 8.2 µM (active).
As for `COc1cc(OC)cc(C(=O)O/N=C(\N)c2cccc(C)c2)c1`, the “activation” value was 21.2%.
For the compound `CC(OC(=O)/C=C/c1ccc2ccccc2n1)C(=O)Nc1ccc(S(N)(=O)=O)cc1` (centres undefined), the Potency was 20.6 µM (active).
Consider `O=C(CC(=O)c1ccccc1O)c1cccc(F)c1`, for which the Potency is 4.61 µM (active).
For `O=C(Nc1ccccc1F)c1cc(-c2ccco2)nc2ccccc12`, the Potency was 2.06 µM (active).
As for `O=[N+]([O-])c1ccc(Cl)cc1N/N=C/c1ccncc1`, the Potency was 0.731 µM (active).
For the compound `Cn1c(NC(=O)/C=C/c2ccccc2)cc(=O)n(C)c1=O`, the Potency is 20.6 µM (active).
As for `O=C(O)CCCCCN1C(=O)/C(=C\c2ccncc2)SC1=S`, the Potency is 2.91 µM (active).
`O=C(COCc1cc(-c2cccs2)on1)Nc1cc(Cl)ccc1O`: the Potency is 2.31 µM (active).
On to `CCOc1ccc(Br)cc1-c1noc(-c2cccs2)n1`, for which the Potency is 2.31 µM (active).
`CCOc1c(Br)cc(C(N)=O)cc1OCc1ccccc1`: the “activation” value was 20.2%.
For `COc1ccc(Cl)cc1NC(=O)CSc1c2c(nc3ccccc13)CCC2`, the Potency was 18.4 µM (active).
On the same count and under the same terms, to `NC(=O)c1ccsc1NC(=O)COC(=O)[C@@H]1CCCN1C(=O)c1cccs1` belongs 6.51 µM (active).
As for `O=C(N/N=C/C=C/c1ccco1)c1cccc([N+](=O)[O-])c1`, the Potency is 0.366 µM (active).
With `O=c1oc(CCCO)cc2ccc(C#Cc3ccsc3)cc12`, the Potency is 2.31 µM (active).
Regarding `Cc1sc(NC(=S)NC(=O)c2ccccc2)c(C#N)c1C`, the “activation” value was 17%.
Turning to `c1ccc(Cc2c(-c3ccco3)nc3c4ccccc4ccn23)cc1`, the Potency is 9.2 µM (active).
With `COc1ccccc1C(=O)COC(=O)c1cccs1`, the Potency was 6.51 µM (active).
As to `O=C1C(=Cc2ccccc2[N+](=O)[O-])Cc2ccccc21`, the Potency was 4.61 µM (active).
Regarding `Cc1cc(C)n2nc(/C(C#N)=C/c3ccccn3)c(C#N)c2n1`, the Potency is 18.4 µM (active).
On to `O=C(/C=C/c1ccco1)Nc1ccc(-c2nc3ccccc3[nH]2)cc1`, for which the Potency is 1.3 µM (active).
`N#Cc1c(-c2ccco2)cc(-c2ccccn2)nc1N`: the Potency was 2.31 µM (active).
In the case of `O=C(NNC(=O)c1nc(Cl)ccc1Cl)c1ccc(F)cc1`, the Potency was 11.6 µM (active).
Still for that read-out and setting: under `Cc1ccc(S(=O)(=O)CCSC(=N)N)cc1` stands 18.4 µM (active); under `COc1ccc([N+](=O)[O-])cc1C1NN=C(c2ccccc2O)S1` (centres undefined), 2.91 µM (active).
For the compound `O=[N+]([O-])c1ccccc1/C=C/C=N/n1c(-c2ccco2)n[nH]c1=S`, the Potency is 11.6 µM (active).
Regarding `FC(F)(F)c1cc(-c2cccs2)nc(-n2cc(Br)cn2)n1`, the Potency was 1.3 µM (active).
For the compound `COC(=O)c1ccc2nc(-c3ccc(F)cc3)c(CC3CCCCC3)n2c1`, the Potency was 9.2 µM (active).
Still for that read-out and setting: to `COC(=O)c1c(NC(=O)/C=C/c2ccco2)sc2c1CCC2` belongs 0.461 µM (active); to `COc1ccc([N+](=O)[O-])cc1NC(=O)c1ccco1`, 5.17 µM (active); to `Cn1c(=O)n(CCc2ccccc2)c(=O)c2c1nc1n2CCN1Cc1ccco1`, 2.31 µM (active).
For `O=C(/C=C/c1ccccc1)Nc1ncn[nH]1`, the Potency is 3.66 µM (active).
Take `Cc1c(=O)n(OCc2ccccc2)c2ccccc2[n+]1[O-]`: the Potency was 3.26 µM (active).
The same measure, in the same setting: to `COc1ccccc1CNC(=O)COC(=O)c1cc(-c2ccco2)nc2ccccc12` belongs 9.2 µM (active); to `CSc1nsc(SC)c1NC(=O)Nc1ccccn1`, 5.17 µM (active).
Turning to `COc1cccc(NC(=O)c2cc(Cl)nnc2Cl)c1`, the Potency was 18.4 µM (active).
Turning to `O=C(CNC(=S)NC(=O)c1ccccc1Br)c1ccccc1`, the “activation” value is 27.2%.
As for `O=c1cc(COc2ccccc2[N+](=O)[O-])nc2sccn12`, the Potency was 9.2 µM (active).
As for `CC1CN(c2sc(S(C)(=O)=O)nc2S(=O)(=O)c2ccc(Cl)cc2)CC(C)O1` (centres undefined), the Potency was 6.51 µM (active).
On to `N#Cc1cccn1-c1nccc(-c2cccs2)n1`, for which the Potency is 4.61 µM (active).
Regarding `COC(=O)c1sccc1NC(=O)c1csc(C)c1`, the Potency is 4.61 µM (active).
As to `O=C(NC(=S)Nc1ccc(Cl)cn1)c1cccs1`, the Potency was 2.91 µM (active).
As to `O=C(Nc1ccccn1)c1ccc(Cl)c([N+](=O)[O-])c1`, the Potency was 18.4 µM (active).
Consider `C#CCSc1nnc(-c2sc3ccccc3c2Cl)o1`, for which the Potency was 2.59 µM (active).
Turning to `O=C(N/N=C/c1ccsc1)c1ccc2ccccc2n1`, the Potency is 16.4 µM (active).
As to `CNC(=O)c1ccsc1NC(=O)c1ccc(Cl)s1`, the Potency was 7.31 µM (active).
As for `c1cncc(-c2noc(-c3cccc4ccccc34)n2)c1`, the Potency is 1.16 µM (active).
Turning to `CC(C)(C)C(=O)/C=c1\[nH]c(=O)/c(=C\c2ccccc2F)s1`, the Potency was 2.31 µM (active).
Still for that read-out and setting: to `COC(=O)c1sc(NC(=O)c2ccco2)nc1C` belongs 10.3 µM (active).
For the compound `O=C(CCS(=O)(=O)c1ccccc1)Nc1nc(-c2ccccn2)cs1`, the Potency was 18.4 µM (active).
For `O=C(Nc1nc2ccc(F)cc2s1)c1ccc([N+](=O)[O-])o1`, the Potency is 3.66 µM (active).
Take `CSc1nsc(SC)c1C(=O)Nc1ccc(C)cc1`: the Potency is 16.4 µM (active).
`Cc1cc(=O)oc2c(C(=O)/C=C/c3ccccc3)c(O)ccc12`: the Potency is 2.59 µM (active).
Same read-out and setting: to `COC(=O)c1sccc1NC(=O)c1cc(C)on1` belongs 16.4 µM (active); to `CC(C)CCn1c(O)c(N=Nc2ccccn2)c2ccccc21`, 2.91 µM (active).
As for `CC(C)Oc1ccccc1/C=N/Nc1ccccc1[N+](=O)[O-]`, the Potency was 3.26 µM (active).
Turning to `Cc1ccc(Cc2c(-c3ccco3)nc3c4ccccc4ccn23)cc1`, the Potency was 8.2 µM (active).
The same measure, in the same setting: to `O=[N+]([O-])c1cc(Cl)cc2c1nc(NCCO)c1ccccc12` belongs 10.3 µM (active).
Regarding `COc1ccc(N2C(=O)/C(=C\c3ccco3)N=C2SCC(N)=O)cc1Cl`, the Potency is 1.64 µM (active).
For `O=C1CC(c2ccco2)CC(O)=C1C=Nc1cc(Cl)ccc1O` (centres undefined), the Potency is 4.61 µM (active).
On the same count and under the same terms, under `Oc1ccc(Cl)cc1N=Cc1sc2ccccc2c1Cl` stands 6.51 µM (active); under `c1ccc(-c2noc(-c3cccc4ccccc34)n2)cc1`, 2.31 µM (active).
Take `Cc1ccsc1-c1ccnc(-n2cccc2)n1`: the Potency was 11.6 µM (active).
`Nc1c(Cl)c(Cl)nc(C(=O)N/N=C/c2ccco2)c1Cl`: the Potency is 2.59 µM (active).
As to `c1cc2c3c(cccc3c1)NN=N2`, the Potency was 20.6 µM (active).
On the same count and under the same terms, under `CS(=O)(=O)c1nc(S(=O)(=O)c2ccc(Cl)cc2)c(N2CCC3(CC2)OCCO3)s1` stands 9.2 µM (active).
Regarding `OCCC#Cc1c(-c2ccsc2)sc2ccccc12`, the Potency was 2.31 µM (active).
`Fc1ccc2nc(Nc3nc4c(F)cc(F)cc4s3)sc2c1`: the Potency is 2.31 µM (active).
Still for that read-out and setting: under `C/C(=N\NC(=O)c1cccc(Br)c1)c1ccccn1` stands 4.61 µM (active); under `O=C(CSc1cccc[n+]1[O-])Nc1cc([N+](=O)[O-])ccc1Cl`, 20.6 µM (active).
As for `N/C(=N\OC(=O)c1cc(Cl)ccc1Cl)c1ccncc1`, the Potency is 5.17 µM (active).
Regarding `COc1ccc(Cl)cc1-c1nc(-c2ccncc2)no1`, the Potency is 4.61 µM (active).
On the same count and under the same terms, to `O=C(CC1S/C(=N/N=C/c2ccco2)NC1=O)Nc1ccccc1` (centres undefined) belongs 1.84 µM (active); to `Oc1c(-c2cc(-c3ccco3)[nH]n2)ccc2ccccc12`, 2.31 µM (active); to `Clc1ccccc1NN=Cc1ccccn1`, 5.8 µM (active).
Consider `Oc1ccc(Cl)cc1-c1cc(-c2ccco2)[nH]n1`, for which the Potency was 3.66 µM (active).
For the compound `NS(=O)(=O)c1ccc(NC(=O)c2cc(-c3cccs3)nc3ccccc23)cc1`, the “activation” value is 14.1%.
Turning to `O=C1S/C(=C\C=C\c2ccco2)C(=O)N1c1ccc(O)cc1`, the Potency is 2.31 µM (active).
In the case of `O=c1[nH]c(/C=C/c2ccccc2[N+](=O)[O-])nc2ccccc12`, the Potency was 0.411 µM (active).
Same read-out and setting: to `CSc1ccc(-c2cc(=O)c3ccccc3o2)cc1` belongs 2.06 µM (active); to `COC(=O)c1c(NC(=O)/C=C/C(=O)O)sc(C)c1-c1ccc(C(C)C)cc1`, 10.3 µM (active); to `Fc1cccc(Cl)c1/C=N/Nc1ccccn1`, 4.11 µM (active).
On to `Fc1ccc2cc(-c3ccsc3)ncc2c1`, for which the Potency was 7.31 µM (active).
`Clc1ccc(C=Cc2ccccn2)cc1`: the Potency is 5.17 µM (active).
As to `CC(/C=N/n1c(-c2ccncc2)n[nH]c1=S)=C\c1ccco1`, the Potency is 2.59 µM (active).
`CCOC(=O)c1ccsc1NC(=O)CCS(=O)(=O)c1ccccc1`: the Potency is 18.4 µM (active).
For the compound `CC(C)Cc1cc(-c2ccco2)c(C#N)c(N)n1`, the Potency is 1.3 µM (active).
On the same count and under the same terms, under `CC(C)c1ccc(NC(=O)c2cc(Br)ccc2Br)cc1` stands 5.8 µM (active); under `O=C(c1ccco1)c1cc2c(ccc3ccccc32)oc1=O`, 9.2 µM (active).
For the compound `O=c1c(-c2ccco2)[n+]([O-])c2ccccc2n1OCc1c(F)cccc1F`, the Potency was 0.58 µM (active).
On the same count and under the same terms, to `O=C(c1ccc(S(=O)(=O)Cc2ccccc2Cl)c([N+](=O)[O-])c1)N1CCOCC1` belongs 18.4 µM (active); to `CCn1c(NC(=O)c2ccccc2)nc2ccccc21`, 3.66 µM (active).
